Assay results: article PMC5540273 (PLoS ONE, 2017)

Test system: MAP3K15
Conditions: concentration: 1 μM,replicates: in singlicate; n = 1
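Further: KINOMEscan kinase panel screen.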

Row | Structure (SMILES) | %Inh [%]
1 | Cn1ccc2ncnc(Oc3ccc(NC(=O)Nc4cc(C(C)(C)C)on4)c(Cl)c3)c21 | 0
2 | CC(=O)Nc1ccc(-c2cc3ncnc(SCC(=O)O)c3s2)cc1 | 27
3 | CN(c1ccccc1CNc1nc(Nc2ccc3c(c2)CC(=O)N3)ncc1C(F)(F)F)S(C)(=O)=O | 0
4 | FC(F)(F)c1cc(Br)cc(Nc2nccc(-c3cnn4ncccc34)n2)c1 [GW810578] | 0
5 | O=C1NCCc2[nH]c(-c3ccncc3)cc21 | 85
6 | O=C(Nc1cccc(C(F)(F)F)c1)c1cccc(Oc2ccc3nccn3n2)c1 | 1
7 | Cc1ccc(CC(=O)N2CCc3cc(-c4cn(C)c5ncnc(N)c45)ccc32)cc1 [GSK2634758] | 0
8 | COC(=O)c1cccc(NC(=O)NC2CCN(c3ccnc(NCc4ccc(F)cc4)n3)CC2)c1 [GSK1379860] | 0
9 | Cn1ccc2ncnc(Oc3ccc(NC(=O)Nc4ccnc(C(F)(F)F)c4)c(Cl)c3)c21 | 0
10 | O=C(NOCC1CC1)c1cc(Br)c(F)c(F)c1Nc1ccc(I)cc1Cl | 0
11 | COc1ccc(Nc2nccc(N3CCC(NC(=O)c4cccc(C#N)c4)C3)n2)cc1 (stereo not shown) [GSK1379730] | 0
12 | COc1cccc(C2=C(Nc3cccc(Cl)c3)C(=O)NC2=O)c1 [SB-341556] | 21
13 | Cc1n[nH]c2cc(Nc3ccnc(Nc4cccc(CN5CCOCC5)c4)n3)ccc12 [GW682569] | 0
14 | C[C@@H]1CNc2c(sc3ccc4nc(-c5ccncc5)ccc4c23)C(=O)N1 | 52
15 | C[C@@H]1CCN(C(=O)N2CCCC2)C[C@@H]1N(C)c1ncnc2[nH]ccc12 | 31
16 | Cl.c1ccc(Oc2ccc(Nc3ccnc4cc(-c5ccc(CN6CCNCC6)o5)ccc34)cc2)nc1 [GW567142] | 3
17 | COc1cc2c(Nc3ccc(NC(=O)c4ccccc4)cc3)ncnc2cc1OCCCN1CCOCC1 [GSK301329] | 0
18 | c1ccc(Oc2ccc(Nc3ccnc4ccc(-c5ccccn5)cc34)cc2)cc1 [GW407034] | 0
19 | COc1cc2ncn(-c3cc(OCC4CCCCC4)c(C(N)=O)s3)c2cc1OC [GSK204559] | 0

Row | Structure (SMILES) | %Inh [%]
20 | C[C@@H]1CNc2c(sc3ccc4nc(-c5ccc(O)cc5)ccc4c23)C(=O)N1 | 61
21 | NC(=O)c1ccc(-c2cc3ncnc(SCC(=O)O)c3s2)cc1 | 0
22 | CS(=O)(=O)Nc1ccc(-c2ccnc3[nH]ccc23)cc1 [GSK993273] | 37
23 | N#Cc1cccc(C(=O)NC2CCN(c3ccnc(Nc4ccc(F)cc4)n3)C2)c1 (stereo not shown) [GSK1379708] | 0
24 | CS(=O)(=O)c1cccc(CNc2nc(Nc3ccc4c(c3)[C@@H]3C[C@@H]4CNC3=O)ncc2C(F)(F)F)c1 | 0
25 | COc1cc(Nc2nccc(N3CCC(NC(=O)c4cccc(C#N)c4)C3)n2)cc(OC)c1OC (stereo not shown) [GSK1379751] | 0
26 | CN1CCN(CCCNc2nccc(-c3c(-c4ccc(F)cc4)nn4cc(C(N)=O)ccc34)n2)CC1 [GW622475] | 0
27 | COc1cccc(OC)c1C(=O)Nc1cccc(-c2nn3ccccc3c2-c2ccnc(Nc3cccc(F)c3)n2)c1 [GSK361065] | 0
28 | CCOC(=O)N1CCC(n2cnc(-c3ccc(F)cc3)c2-c2ccnc(N)n2)CC1 [SB-219952] | 36
29 | COC(=O)Nc1nc2cc(Oc3ccc(NC(=O)Nc4cc(C(F)(F)F)ccc4Cl)cc3)ccc2[nH]1.Cl [GW697465] | 0
30 | CS(=O)c1ccc(-c2coc3ccc(-c4n[nH]c(=O)o4)cc23)cc1 (stereo not shown) | 37
31 | Cn1ccc2ncnc(Oc3ccc(NC(=O)Nc4cncc(C(F)(F)F)c4)c(Cl)c3)c21 | 0
32 | Nc1nccc(-c2ccc3c(N)n[nH]c3c2)n1 [GSK1034945] | 0
33 | NC(=O)Nc1sc(-c2ccc(F)cc2)cc1C(N)=O [GW789449] | 16
34 | CN1CCN(CCNc2nc3cc(Oc4ccc(NC(=O)Nc5cc(C(F)(F)F)ccc5F)cc4)ccc3[nH]2)CC1.Cl.Cl [GW768504] | 0
35 | Cl.Nc1n[nH]c2cc(-c3ccccn3)ccc12 [GSK2189892] | 0
36 | CCn1c(-c2nonc2N)nc2cncc(CNC3CCNCC3)c21.Cl [SB-747651] | 3
37 | Cn1ccc2ncnc(Oc3ccc(NC(=O)Nc4cccc(C(F)(F)F)c4)c(Cl)c3)c21 | 0
